Test results reported in PubChem BioAssay (Tox21).
Results filed as inconclusive are left out. Values without a mark were called inactive. Activity calls are given as the source filed them. Calls follow the shape of the dose curve; as a rule, active = well fitted activation curve with a large enough effect in the signal ratio in the repeat runs (not every such curve was filed as active); inconclusive = weak or mixed curves; inactive = flat fitted curve, though single readings scatter; the % refers to the signal ratio.

test: qHTS assay to identify small molecule agonists of the TGF-beta/Smad signaling pathway (AID 1346859); conditions: SBE-bla HEK293T, TGF-beta/Smad beta-lactamase reporter, 5 h; series mostly up to 76.8 µM
Source text: U.S. Tox21 Program National Center for Advancing Translational Sciences [NCATS] NIH Chemical Genomics Center [NCGC] U.S. Environmental Protection Agency [EPA] National Institutes of Environmental Health Sciences [NIEHS] National Toxicology Program [NTP] U.S. Food and Drug Administration [FDA] Tox21 Assay Overview: Transforming growth factor beta (TGF-beta) superfamily consists of a large number of structurally related dimeric proteins that act as hormones or local mediators in regulating a wide range of biological functions. This superfamily includes TGF-betas themselves, the bone morphogenetic proteins (BMPs) and the activins. These ligands induce oligomerization of serine/threonine receptor kinases and phosphorylate the cytoplasmic signaling molecules of Smad protein family. CellSensor SBE-bla HEK 293T cell line (Life Technologies, Carlsbad, CA), responsive to TGF-beta was used to screen Tox21 10K compound library for identification of agonists/antagonists of the Smad signaling pathway. This cell line contains a beta-lactamase reporter gene under control of the Smad binding element (SBE) stably integrated into HEK 293T cells.
Tox21 Assay Protocol Summary: SBE-bla HEK 293T cells were dispensed at 4,000/well in 6 uL of assay medium into black wall/clear-bottom 1536-well plates using a Multidrop Combi (ThermoFisher Scientific, Waltham, MA) dispenser. After the assay plates were incubated at 37 C and 5% CO2 for an overnight, 23 nL of compounds dissolved in DMSO, positive controls or DMSO only was transferred to the assay plate by a Pintool station (Kalypsys, San Diego, CA). The assay plates were incubated at 37 C and 5% CO2 for 5 hr. One uL of LiveBLAzer B/G FRET substrate (Life Technologies) was added using a Flying Reagent Dispenser (Aurora Discovery, San Diego, CA) and the plates were incubated at room temperature for 2 hr. Fluorescence intensity (405 nm excitation, 460 nm and 530 nm emissions) was measured using an Envision plate reader (PerkinElmer, Shelton, CT).
% is scaled to controls: 0 for no effect and ±100 for the full control effect.

| Compound | outcome | activation |
| --- | --- | --- |
| CC(C)(C)c1cc(CCC(=O)OCCSCCOC(=O)CCc2cc(C(C)(C)C)c(O)c(C(C)(C)C)c2)cc(C(C)(C)C)c1O | inactive |  |
| c1ccc(-c2ccccc2-c2ccccc2)cc1 | inactive |  |
| CCCCCCCCCCCCCCCCC(C(=O)O)C(O)(CC(=O)O)C(=O)O (stereo not given) | inactive |  |
| Cn1ccnc1 | inactive |  |
| O=C(Nc1ccccc1)c1cc(Cl)ccc1O | inactive |  |
| CC1(C)[C@H]2CC[C@]1(C)C(=O)C2 | inactive |  |
| N#Cc1nc(Cl)c(Cl)c(Cl)c1Cl | inactive |  |
| Nc1c(Br)cc([N+](=O)[O-])cc1Br | inactive |  |
| O=C(c1ccccc1)c1ccc(Cl)cc1 | inactive |  |
| CCN(CC)c1ccc(C=O)cc1 | inactive |  |
| O=C(O)CN(CCCN(CC(=O)O)CC(=O)O)CC(=O)O |  | 0.66% [at 15.8 µM] |
| C=C(C)CCO | inactive |  |
| [Cl][Sc]([Cl])[Cl] | inactive |  |
| Nc1ccc(Oc2cccc(Oc3ccc(N)cc3)c2)cc1 | inactive |  |
| Cn1c(=O)[nH]c2ncn(C)c2c1=O | inactive |  |
| CCn1c2ccccc2c2ccccc21 | inactive |  |
| CCN(CC)c1ccc(C=O)c(O)c1 | inactive |  |
| Nc1cc([N+](=O)[O-])ccc1Cl | inactive |  |
| C=Cc1ccncc1 | inactive |  |
| CCOC(=O)C1=NN(c2ccc(Cl)cc2Cl)C(C)(C(=O)OCC)C1 (stereo not given) | inactive |  |

| Compound | outcome | activation |
| --- | --- | --- |
| C=CC(=O)OCC(Br)CBr (stereo not given) | inactive |  |
| CC(C)(c1ccc(Oc2ccc(N)cc2)cc1)c1ccc(Oc2ccc(N)cc2)cc1 | inactive |  |
| Cc1cccc2c1ccc1ccccc12 | inactive |  |
| CCCCCCCCc1ccc(Nc2ccc(CCCCCCCC)cc2)cc1 | inactive |  |
| CC(C=O)c1ccccc1 (stereo not given) | inactive |  |
| O=C1OC(O)C(C(Cl)Cl)=C1Cl (stereo not given) | inactive |  |
| CCC1(C)C(=O)N(Cl)C(=O)N1Cl (stereo not given) | inactive |  |
| CCOC(=O)OC(=O)OCC | inactive |  |
| CN1CCN(CCCN2c3ccccc3Sc3ccc(C(F)(F)F)cc32)CC1 | inactive |  |
| CN(C/C=C/c1ccccc1)Cc1cccc2ccccc12 | inactive |  |
| COc1c(Br)cc(Br)c(C)c1Br | inactive |  |
| Nc1ccc2c(S(=O)(=O)O)cccc2c1S(=O)(=O)O | inactive |  |
| Nc1ccc(Cl)c([N+](=O)[O-])c1 | inactive |  |
| CCCC(C)C=O (stereo not given) | inactive |  |
| c1ccc2occc2c1 | inactive |  |
| CC(=O)[C@]1(O)Cc2c(O)c3c(c(O)c2[C@@H](O[C@H]2C[C@H](N)[C@H](O)[C@H](C)O2)C1)C(=O)c1ccccc1C3=O | inactive |  |
| NC(=O)c1ccccc1Cl | inactive |  |
| O=C(CCN1CCC(c2ccccc2)C1)c1ccc2c(c1)OCCO2 (stereo not given) | inactive |  |
| CSc1ccc(O)cc1C | inactive |  |
| CCCCCCCC/C=C\CCCCCCCC(=O)N(CCO)CCO | inactive |  |
